Screen size: about 140,000 compounds; about 4,300 (3.1%) were called active. Not shown: some 21% with an inconclusive outcome. The list comes from a sample in which actives are over-represented; it also holds similar structures and randomly drawn compounds. Unmarked numbers belong to inactive results.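 How the source made its calls: active means readout at or below -70, meaning at least 70% loss of cells showing the perinucleolar compartment, a nuclear body marking cancer cells; inconclusive means readout between -30 and a set limit; inactive means the rest.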
Assay: High Content Assay for Compounds that inhibit the Assembly of the Perinucleolar Compartment;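 further: plate controls were DMSO wells for no effect and camptothecin positive control wells for full effect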
Conditions: PC3M PTB-GFP, PNC prevalence imaging, 16 h; at 10 µM; hits give low values
Excerpt: High Content Assay for Compounds that inhibit the Assembly of the Perinucleolar Compartment NIH Chemical Genomics Center [NCGC] NIH Molecular Libraries Probe Centers Network [MLPCN] MLPCN Grant: MH082371-01A2 Assay Submitter (PI): Sui Huang, Northwestern University, Feinberg School of Medicine, Cell and Molecular Biology, Chicago, Illinois. The perinucleolar compartment (PNC) is a non-membrane-bound nuclear subdomain that is associated with but structurally distinct from the nucleolus. The PNC is a heritable trait, in which the number of PNCs per cell in daughter cells often mimics that of their mother cells. The PNC is heterogeneous in shape, is stable through interphase, disassembles during mitosis, and reassembles in early G1. The PNC is concentrated with newly synthesized RNA polymerase III (pol III) RNAs (MRP RNA, RNAse P H1 RNA, hY RNAs[hY1, 2, 5], Alu RNA, and SRP [7SL] RNA) and RNA binding proteins (nucleolin, PTB, CUG-BP, KSRP, Raver1, Raver2, and Rod). […] Extensive in vitro studies have shown that the PNC is unique to tumor cells and preferentially forms in tumor cells derived from solid tissues. Examination of cancer cell lines from various origins and malignant capacities has shown that PNC prevalence correlates with the malignancy of tumors and has the potential to be developed as a pan-cancer prognostic marker. […] Although the PNC is associated with a DNA locus and a handful of components have been identified, much remains to be investigated regarding the structure and function of the PNC and its mechanistic link to cancer. We have previously shown that PNC prevalence reduction is a valid strategy to identify compounds that can be used to study the structure and function of the PNC. It is necessary, however, to create a screening platform that is able to test a large number of compounds in an automated fashion. Here we report the development and robustness of an automated whole-cell phenotypic image-based screening assay that is capable of identifying such compounds.
PNC High Content Imaging Assay Procedure: 1. Cells at a density of 75-90% confluency in T175 flasks were harvested using 7 ml TrypLE Express cell dissociation reagent. After dissociation (5 minutes room temperature incubation) 10 ml of complete media was added to the TrypLE/cell suspension. The liquid was transferred to a 50 ml Conical tube and cells were pelleted at 1000 RPM for 5 min. Supernatant was removed and cells were resuspended to a final density of 150-200 cells/ul in complete media. 2. Cells were plated in 5 ul volume (750-1000 cells/well) into 1536 well Black uclear Aurora Low Base plates and allowed to recover and adhere at 37 C in a humidified 5% CO2 incubator for 4 hours. 3. After 4 hour incubation, compound libraries (23 nl of […] in columns 5-48) were transferred to the plates in duplicate using a 1536 well pintool. Camptothecin positive control (59 uM final) was added to column 2 and 1:3 dilutions of camptothecin was added to column 3. DMSO negative controls were present in columns 1 and 4. 4. After a 16 hour incubation in the 37 C incubator, cells were fixed by the addition of 4 ul of 6% EM grade paraformaldehyde (containing 0.1% triton X 100) directly to the cells. The plates were incubated at room temperature for 20 minutes. The liquid was removed using a 32 channel Kalypsys aspirator and the fixed cells were washed twice with 5 ul PBS followed by a final addition of 5 ul PBS containing 1 ug/ml Hoechst 33342. 5. Fixed plates were sealed and sotred at 4C until imaged. 6. Plates were imaged on an InCell 1000 automated microscope using a 20 x objective, a standard FITC filter set, no camera binning, and an exposure time of ~100-150 msec/well. 7. Data analysis. PNC prevalence was determined using the Multitarget analysis module from InCell Workstation software (V3.5 ) and analysis was run on a quad core workstation using the Incell Developer Toolbox (V1.7). […]

SMILES | activity change (PNC), negative = inhibition
Cc1cccc(OP(=O)(Oc2cccc(C)c2)OC(c2ccccc2)C(F)(F)F)c1 (stereo not given) | -3.33%
CN1CCN(c2cc(N3CCNCC3)ccc2[N+](=O)[O-])CC1 | 12.6%
CCCCCn1c(=O)c(C(=O)NCc2ccccn2)c(O)c2ccccc21 | -112% (active)
O=C1NC(=O)N(c2ccc(F)cc2)C(=O)/C1=C/c1ccc2c(c1)CCCN2Cc1ccccc1 | -20.7%
CN(C)C(=O)Oc1cc(=O)n2c3c(cccc13)CCC2 | 23.5%
CC(=NCc1ccc2c(c1)OCO2)c1c(O)[nH]c(=O)[nH]c1=O | -17.3%
CCOC(=O)C(O)(c1ccc(N=Cc2ccccc2O)c(C)c1)C(F)(F)F (stereo not given) | -11.8%
CCCCCn1c(=O)c(C(=O)Nc2c(C)n(C)n(-c3ccccc3)c2=O)c(O)c2ccccc21 | -20.3%
O=C1N=c2ccccc2=C/C1=C\c1c(O)[nH]c(=S)[nH]c1=O | -19.2%
CN(C)CC1CCCCC1OC(=O)c1ccc(Cl)c(Cl)c1 (stereo not given) | -10.5%
Cc1ccc(-n2c(-c3ccc([N+](=O)[O-])cc3)nc3ccccc3c2=O)cc1 | -17%
C=CCn1c(O)c(/C=N/N2CCOCC2)c(=O)[nH]c1=S | 60.9%
c1cc2c(cc1CCNC1CCCCCC1)OCO2 | -119% (active)
Cc1ccc2c(c1)C1CN(C)CCC1N2C(=O)Cn1nnc(-c2ccccc2F)n1 (stereo not given) | -101% (active)
O=C(CCCn1c(=O)[nH]c2cc(Cl)ccc2c1=O)N1CCC2(CC1)OCCO2 | 44%
CC(C(=O)Nc1ccc(Cl)cc1Cl)N1CC=C(c2ccccc2)CC1 (stereo not given) | 38%
O=C1NC(=O)C(CCc2ccccn2)(Cc2cccc(Cl)c2Cl)C(=O)N1c1ccc(Br)cc1 (stereo not given) | -14.3%
Cc1ccc(Cn2c(C)c3cnn(CC(=O)N4CCC5(CC4)OCCO5)c(=O)c3c2C)cc1 | -100% (active)
Cc1ccc(-n2c(C)cc(/C=C3\C(=O)NC(=O)N(C)C3=O)c2C)cc1C | 23.8%
CNC(=S)N/N=C1\C2CN3CCN(C2)CC1(c1ccccc1)C3 | -18.5%
COc1ccc(-c2nc(CS(=O)CC(=O)N3CCC4(CC3)OCCO4)c(C)o2)cc1 (stereo not given) | -14.2%
CC1=C(C(=O)Nc2ccccc2)SCCO1 | -98% (active)
OC(CNC1CCCCC1)c1ccccc1 (stereo not given) | 38.6%
CC(C)N(CC#CCC1(O)c2ccccc2-c2ccccc21)C(C)C | 48.8%
Cc1ccnc(-n2c(C)cc(/C=C3\C(=O)NC(=S)N(C)C3=O)c2C)c1 | -11.7%
